Measles CPE = compounds protecting cells from measles virus cytopathic effect, primary screen, measles RdRp inhibitor project, single point, MLSMR library, absorbance | Measles virus-infected cells, CPE protection | actives 1.5% (n = 140,000) | protection (pct of control), % at 4 µM | AID 841, 2007; in the data active = protection mostly above about 24%, no sharp cut-off; inactive = mostly below about 26%
Insulin prom inh = inhibitors of insulin promoter-driven GFP, primary screen, imaging, TRM-6 cells (human fetal islet line), eGFP reporter, cell count; actives 0.9% (n = 130,000); AID 1273, 2008; inhibition, % at 2 µM; reporter expression induced with tamoxifen;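 active = inhibition above the mean plus 3 SD, with well images judged a real hit on visual review, cut at about 60% in these data, passing the limit was not always enough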
ROMK primary = ROMK potassium channel modulators, primary screen, cell-based, thallium flux, MLSMR library; ATP-sensitive inward rectifier potassium channel 1 (Homo sapiens), P48048; actives 2% (n = 130,000); B-score at 10 µM; AID 1918, 2009; Tet-inducible ROMK, thallium flux fluorescence; actives lie on both sides;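 active = signal ratio slope over the read window, or its plate-corrected B-score, at least 3 SD from the plate mean, either direction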;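 note: B-score of the F/F0 ratio slope over 7 to 12 s after thallium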
Target sequence (P48048 whole entry, looked up): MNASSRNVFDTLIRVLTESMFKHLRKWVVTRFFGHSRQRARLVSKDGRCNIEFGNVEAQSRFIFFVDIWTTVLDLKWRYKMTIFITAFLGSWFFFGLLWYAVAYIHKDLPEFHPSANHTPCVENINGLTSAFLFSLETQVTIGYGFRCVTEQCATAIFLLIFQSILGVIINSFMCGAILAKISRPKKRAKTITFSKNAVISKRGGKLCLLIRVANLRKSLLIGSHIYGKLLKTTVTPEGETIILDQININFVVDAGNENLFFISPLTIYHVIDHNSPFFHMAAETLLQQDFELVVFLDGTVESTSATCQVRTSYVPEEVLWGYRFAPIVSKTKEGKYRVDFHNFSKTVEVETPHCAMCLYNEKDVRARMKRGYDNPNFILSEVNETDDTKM
sdo1 growth = growth rescue of sdo1-depleted yeast, primary screen, S. cerevisiae, bone marrow failure model; z-score at 10 µM; S. cerevisiae sdo1-depleted JHY4D growth rescue, OD600 30 h; active compounds read high; pdr5 snq2 efflux-pump mutant strain; actives 0.21% (n = 140,000);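 active = z-score above 3 at both the 24 hr and the 30 hr optical density reads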;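 note: z-score against mean and SD of all compound wells on the same plate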
* marks the source's active call; other numbers are inactive results; · = no result shown; [ ] = dose if it differs, or a comment. Most compounds without a hit are left out; they make up all but 3% or so of the library.

SMILES	Measles CPE	Insulin prom inh	ROMK primary	sdo1 growth
O=C1CC(C(=O)N2CCOCC2)C2(CCCC2)O1 (configuration not stated)	15	-9	·	0.31
CCOc1ccc(CN(C)CC(=O)Nc2ccc(N3CCOCC3)cc2)cc1OC	3	-53	1.2	1.9
CC(C)CN(CC(C)C)c1nnc(N)s1	28*	30	0.094	1.5
CCOC(=O)CSC1=C(C#N)C(c2ccccc2OCC)C(C(=O)OCC)C(=O)N1 (configuration not stated)	10	·	-0.58	-0.24
CC12CCC(C(=O)Nc3ccccc3)(C(Br)C1=O)C2(C)C (configuration not stated)	3	·	-0.3	1.1
O=C(N/N=C/c1ccncc1)C1C2CCCCCCC21 (configuration not stated)	3	57	-0.36	-0.99
Cc1ccc(O)c(-c2cc(C(F)(F)F)[nH]n2)c1	8	41	·	-1
COc1ccc(C(C)(C)C)cc1NC(=O)COC(=O)c1ccc([N+](=O)[O-])o1	·	20	-0.26	·
COc1ccc2nc(/N=C(\N)NC(=O)C(C)(C)C)nc(C)c2c1	15	11	0.098	-0.35[14.4 µM]
O=C(O)CSc1ncn[nH]1	9	77*	·	0.66
CCSc1nc2ccc(N3C(=O)C4C5C=CC(C5)C4C3=O)cc2s1 (configuration not stated)	6	·	0.26	0.06
O=C(CCc1ccccc1)NC(=S)Nc1ccccc1Br	·	·	-1.5	·
CN1C(=O)/C(=C/C=C2\SCCN2C)N(C)C1=S	·	89*	-0.79	·
Cc1ccc(-n2c(=O)cc(N3CC(C)CC(C)C3)[nH]c2=O)cc1 (configuration not stated)	17	73*	·	0.4
O=C(CSc1ccc(-c2ccco2)nn1)NC1CCCCC1	·	-8	·	·
O=[N+]([O-])c1ccc2nc(CN3CCCCC3)[nH]c2c1	·	·	0.56	·
COc1ccc(N2CCN(c3nc4ccccc4n3CC(=O)c3ccccc3)CC2)cc1	7	33	·	-1.5
Cc1nn(Cc2c(Cl)cccc2Cl)c(C)c1NC(=O)c1cc(C(C)C)on1	52*	·	·	-2.1
Cc1ccc(OCc2nc(-c3ccc(Cl)cc3)n[nH]2)cc1	33*	13	·	-2
CCOc1ccc(C2C(C(C)=O)=C(O)C(=O)N2CCc2c[nH]c3ccccc23)cc1 (configuration not stated)	·	·	0.0058	·
COc1cccc2sc(Nc3nnc(-c4cccs4)o3)nc12	4	·	·	1.7
CCC(=O)Nc1cc(C)c(NC(=O)C23CC4CC(CC(C4)C2)C3)cn1	10	76*	-0.21	-0.65
O=C(c1ccco1)N(CCC(c1ccccc1)c1ccco1)Cc1ccc(F)cc1 (configuration not stated)	37*	·	-0.14	-0.92
O=C(Cc1ccccc1)Nc1nc(-c2cccs2)cs1	62*	57	·	-1
CCOC(=O)c1c(NC(=O)CSc2nncs2)sc(C)c1-c1ccccc1	4	-8	-0.59	-0.58
SMILES	Measles CPE	Insulin prom inh	ROMK primary	sdo1 growth
Cc1ccnc(NC(c2ccccc2O)c2oc(CO)cc(=O)c2O)c1 (configuration not stated)	·	-14	-0.15	·
CCOC(=O)/C=C/C(=O)N1CCc2ccccc21	25*	-61	·	0.37
CC(Oc1ccc(-n2cnnn2)cc1)C(=O)O (configuration not stated)	·	8	0.019	·
CC(C)c1ccc(OCC(O)CN2CCN(c3ccccc3)CC2)cc1 (configuration not stated)	6	·	-2.8*	-1.1
Cn1c(=O)c2cc3ccc(Cl)cc3nc2n(C)c1=O	·	·	-0.27	·
CCC(C)(C)C(=O)Nc1ncc(S(=O)(=O)c2ccc([N+](=O)[O-])cc2)s1	53*	-21	·	-0.53
CS(=O)(=O)N(Cc1ccc(C(=O)NCc2ccco2)cc1)c1ccccc1	34*	13	·	0.19
Cc1nc2ccc(S(=O)(=O)NCC(=O)N3CCCC(C)C3)cc2s1 (configuration not stated)	17	73*	0.077	-0.26
Cc1ccc(Cl)cc1N1CCN(C(=O)CN2C(=O)c3cccc4cccc2c34)CC1	5	60	-2.8*	-1.7
Cc1ccc(Cn2nnc3c(=O)[nH]c(C4CCCN(S(=O)(=O)c5ccccc5)C4)nc32)cc1 (configuration not stated)	46*	-3	-1.3	0.05
Cc1cc(/C=C2\SC(=S)NC2=O)c(C)n1C1CC1	22	-11	-0.77	-1.2
COc1ccc(CNC(=O)Nc2ccc3c(c2)N(C)C(=O)CS3)cc1	·	·	0.49	·
COc1cc(CN2CCN(Cc3ccc(C)cc3)C(CCO)C2)ccc1O (configuration not stated)	·	78*	-0.36	·
Cc1cc(NC(=O)CCC(=O)N(CC(=O)NC2CCCC2)Cc2cccs2)no1	·	-106	0.15	·
CCC(C(=O)Nc1cc(C)on1)c1ccccc1 (configuration not stated)	33	70*	0.32	3
NCCCCCc1nnc(SCC(N)=O)o1	·	·	-0.21	·
O=C(Nc1ncn[nH]1)c1ccc(S(=O)(=O)N2CCOCC2)cc1	·	·	0.079	·
c1ccc(Cn2nnc3c(Nc4ccc5c(c4)OCO5)nc(C4CC4)nc32)cc1	7	·	·	-0.31
Cc1cc(C)cc(NC(=O)C(Nc2ccccc2)c2ccccc2)c1 (configuration not stated)	46*	-79	0.00049	-0.95
COc1ccc(S(=O)(=O)Cc2ccc(C(=O)NCc3ccc(F)cc3)o2)cc1	32*	·	·	0.28
COc1cc(S(=O)(=O)n2nnc3ccccc32)c(OC)cc1Cl	1	52	-2.3*	-1.6
CCCC(c1nnnn1Cc1cccs1)N1CCN(C2CCCC2)CC1 (configuration not stated)	20	·	·	0.26
O=C(Nc1ccc(N2CCOCC2)nc1)c1cccs1	·	-7	0.55	·
CCCCCCCc1nc2c(=O)[nH]c3ccccc3c2o1	·	-31	0.41	·
C=CCn1c(SCC(=O)Nc2cccc3ccccc23)nnc1-c1cnccn1	9	-46	·	-0.55
SMILES	Measles CPE	Insulin prom inh	ROMK primary	sdo1 growth
CN(C)c1ccc(/C=N/NC(=O)C2COc3ccccc3O2)o1 (configuration not stated)	17*	0	0.69	0.05
Nc1[nH]c(N=NC(=O)c2ccc(Cl)cc2)c2ccccc12	45*	·	·	-0.49
CC(=O)N1CCC(N(CCN2CCOCC2)C(=S)Nc2c(C)cccc2C)CC1	2	11	0.0044	1.5
COc1c2c(nc3ccccc13)OC(C(C)(O)COC(C)=O)C2 (configuration not stated)	32*	-80	·	0.3
CCOc1cc(NC(=O)c2cnccn2)c(OCC)cc1NC(=O)c1cccc(F)c1	·	-19	0.13	·
CSc1ccc(NC(=O)N2CC=C(n3c(=O)[nH]c4ccccc43)CC2)cc1	4	64*	1.8	-0.23
Cc1sc(N/N=C/c2cccs2)nc1-c1ccccc1	23	24	-0.1	-0.93
Cc1ccc2nc(N3C(=O)C(O)=C(C(=O)c4ccco4)C3c3cccs3)sc2c1 (configuration not stated)	7	30	-2.6*	1.2
Cc1ccc(C2=N/C(=C\c3c(C)nn(-c4ccccc4)c3N3CCCC3)C(=O)O2)cc1	21	-53	-0.62	0
O=c1c2cc3c(cc2[nH]c(=S)n1C1CCN(Cc2ccccc2)CC1)OCO3	·	42	0.96	·
CC(C)c1ccc(N=C(N)N=C(N)N)cc1	·	·	0.69	·
